Results filed as inconclusive are left out. Calls of active or inactive are those of the source. The call rests on the fitted dose curve; in most records, active means well fitted cell-killing curve with a large enough effect; inconclusive means small, poorly fitted or top-dose-only effect, or effect the other way; inactive means flat fitted curve, though single readings scatter. *1 amine or outer side, *2 acyl side, *3 side chain or, on linkers, in order; H or OH if unused. Where a SMILES comes first, the peptide text is derived from it. Bridges are numbered along the chain shown (N, C = ends). X6 = O=C(CCC[*:2])[*:1]
How the values were obtained:
Experiment in all cases: Primary qHTS to identify gynecologic anti-cancer compounds using libraries of approved drugs and bioactive compounds (AID 1345084); further: nearly all actives have a fitted effect of over 55% in size
Es-2 = settings: Gynecologic cancer cell panel viability, ATPlite luminescence, 48 h; series mostly up to 57.5 µM
Method in brief: (§1)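 Cells, 1,000 per well, were allowed to settle for 16 h at 37 C before compound addition. Five concentrations were tested for 48 h, and viability was read by ATPlite luminescence after 15 min at room temperature.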

HeLa = settings: Gynecologic cancer cell panel viability, ATPlite luminescence, 48 h; series mostly up to 57.5 µM
Method in brief: as §1

Hek293T = settings: Gynecologic cancer cell panel viability, ATPlite luminescence, 48 h, control line for the selectivity index; series mostly up to 57.5 µM
Method in brief: as §1

JEG-3 = settings: Gynecologic cancer cell panel viability, ATPlite luminescence, 48 h; series mostly up to 57.5 µM
Method in brief: as §1

OV90 = settings: Gynecologic cancer cell panel viability, ATPlite luminescence, 48 h; series mostly up to 57.5 µM
Method in brief: as §1

PA-1 = settings: Gynecologic cancer cell panel viability, ATPlite luminescence, 48 h; series mostly up to 57.5 µM
Method in brief: as §1

SKOV3 = settings: Gynecologic cancer cell panel viability, ATPlite luminescence, 48 h; series mostly up to 57.5 µM
Method in brief: as §1

Tov-21-G = settings: Gynecologic cancer cell panel viability, ATPlite luminescence, 48 h; series mostly up to 57.5 µM
Method in brief: as §1

Tov112D = settings: Gynecologic cancer cell panel viability, ATPlite luminescence, 48 h; series mostly up to 57.5 µM
Method in brief: as §1
On the % scale 0 is the no-effect control and ±100 the full control effect.

CC1(C)CC[C@]2(C(=O)O)CC[C@]3(C)C(=CCC4[C@@]5(C)C[C@H](O)[C@H](O[C@@H]6OC[C@H](O)[C@H](O)[C@H]6O)[C@@](C)(CO)C5CC[C@]43C)[C@@H]2C1 (some centres undefined)
inactive: Potency (Es-2) | Potency (HeLa) | Potency (Hek293T) | Potency (JEG-3) | Potency (OV90) | Potency (PA-1) | Potency (SKOV3) | Potency (Tov-21-G) | Potency (Tov112D)

O=C(OCC12OC1C=CC(OC(=O)c1ccccc1)C2O)c1ccccc1 (centres undefined)
inactive: Potency (Es-2) | Potency (HeLa) | Potency (Hek293T) | Potency (JEG-3) | Potency (OV90) | Potency (PA-1) | Potency (SKOV3) | Potency (Tov-21-G) | Potency (Tov112D)

CC(C)C(=O)c1cn(CC(=O)COc2ccc(Oc3ccccc3)cc2)c2ccc(C(=O)O)cc12
inactive: Potency (Es-2) | Potency (HeLa) | Potency (Hek293T) | Potency (JEG-3) | Potency (OV90) | Potency (PA-1) | Potency (SKOV3) | Potency (Tov-21-G) | Potency (Tov112D)

CC(NCc1ccc(OCc2cccc(F)c2)cc1)C(N)=O (centres undefined)
inactive: Potency (Es-2) | Potency (HeLa) | Potency (Hek293T) | Potency (JEG-3) | Potency (OV90) | Potency (PA-1) | Potency (SKOV3) | Potency (Tov-21-G) | Potency (Tov112D)

CC(C)=CCCC1(C)Oc2cc3c(c4c2C2C(O4)C(C)(O)CCC21)CN(C(CCC(=O)O)C(=O)O)C3=O (centres undefined)
inactive: Potency (Es-2) | Potency (HeLa) | Potency (Hek293T) | Potency (JEG-3) | Potency (OV90) | Potency (PA-1) | Potency (SKOV3) | Potency (Tov-21-G) | Potency (Tov112D)

CC(=O)c1c(O)cc2cccc3c2c1CC(C)(O)O3 (centres undefined)
inactive: Potency (Es-2) | Potency (HeLa) | Potency (Hek293T) | Potency (JEG-3) | Potency (OV90) | Potency (PA-1) | Potency (SKOV3) | Potency (Tov-21-G) | Potency (Tov112D)

N#Cc1ccnc(N2C(=O)CC[C@H]2C(=O)N(c2cncc(F)c2)[C@H](C(=O)NC2CC(F)(F)C2)c2ccccc2Cl)c1
inactive: Potency (Es-2) | Potency (HeLa) | Potency (Hek293T) | Potency (JEG-3) | Potency (OV90) | Potency (PA-1) | Potency (SKOV3) | Potency (Tov-21-G) | Potency (Tov112D)

CC(C)(O)C1CC=C(C(=O)OCC2OC(Oc3c(O)cc(C(=O)O)cc3O)C(O)C(O)C2O)CC1 (centres undefined)
inactive: Potency (Es-2) | Potency (HeLa) | Potency (Hek293T) | Potency (JEG-3) | Potency (OV90) | Potency (PA-1) | Potency (SKOV3) | Potency (Tov-21-G) | Potency (Tov112D)

C=C(C)[C@@H]1CC[C@](C)(O)[C@@H](OC(=O)c2ccccc2)C1
inactive: Potency (Es-2) | Potency (HeLa) | Potency (Hek293T) | Potency (JEG-3) | Potency (OV90) | Potency (PA-1) | Potency (SKOV3) | Potency (Tov-21-G) | Potency (Tov112D)

CC(=O)c1c(C)cc(O)cc1O[C@@H]1O[C@H](CO)[C@@H](O)[C@H](O)[C@H]1O
inactive: Potency (Es-2) | Potency (HeLa) | Potency (Hek293T) | Potency (JEG-3) | Potency (OV90) | Potency (PA-1) | Potency (SKOV3) | Potency (Tov-21-G) | Potency (Tov112D)

CC(C)C1=CC2=CCC3[C@](C)(CCC[C@@]3(C)C(=O)O)C2CC1=O (some centres undefined)
inactive: Potency (Es-2) | Potency (HeLa) | Potency (Hek293T) | Potency (JEG-3) | Potency (OV90) | Potency (PA-1) | Potency (SKOV3) | Potency (Tov-21-G) | Potency (Tov112D)

O=c1c2ccccc2nc2n1CCC2O (centres undefined)
inactive: Potency (Es-2) | Potency (HeLa) | Potency (Hek293T) | Potency (JEG-3) | Potency (OV90) | Potency (PA-1) | Potency (SKOV3) | Potency (Tov-21-G) | Potency (Tov112D)

C[C@]12CCC[C@](C)(C(=O)O)C1CCC13C=C(CO)C(CCC12)C3 (some centres undefined)
inactive: Potency (Es-2) | Potency (HeLa) | Potency (Hek293T) | Potency (JEG-3) | Potency (OV90) | Potency (PA-1) | Potency (SKOV3) | Potency (Tov-21-G) | Potency (Tov112D)

CC[C@H](C)[C@@H]1NC(=O)[C@H](Cc2ccc(OC)cc2)NC(=O)CCCSC[C@@H](C(=O)N2CCC[C@H]2C(=O)N[C@@H](CC(C)C)C(=O)NCC(N)=O)NC(=O)[C@H](CC(N)=O)NC(=O)[C@H](CCC(N)=O)NC1=O (Y(Me)IQNCPLG-NH2; linker N-5 via X6)
inactive: Potency (Es-2) | Potency (HeLa) | Potency (Hek293T) | Potency (JEG-3) | Potency (OV90) | Potency (PA-1) | Potency (SKOV3) | Potency (Tov-21-G) | Potency (Tov112D)

Cc1[nH]cnc1C1CCN(c2nc3cccc4c3n2CCC4=O)CC1
inactive: Potency (Es-2) | Potency (HeLa) | Potency (Hek293T) | Potency (JEG-3) | Potency (OV90) | Potency (PA-1) | Potency (SKOV3) | Potency (Tov-21-G) | Potency (Tov112D)

C#Cc1cnc2[nH]c(=O)n(C(CC)CC)c2n1
inactive: Potency (Es-2) | Potency (HeLa) | Potency (Hek293T) | Potency (JEG-3) | Potency (OV90) | Potency (PA-1) | Potency (SKOV3) | Potency (Tov-21-G) | Potency (Tov112D)

C[C@@H]1CC[C@]2(C(=O)O)CC[C@]3(C)C(=CCC4[C@]5(C)C(CC[C@]43C)C(C)(C)[C@@H](O)[C@H](O)[C@@H]5O)C2[C@]1(C)O (some centres undefined)
inactive: Potency (Es-2) | Potency (HeLa) | Potency (Hek293T) | Potency (JEG-3) | Potency (OV90) | Potency (PA-1) | Potency (SKOV3) | Potency (Tov-21-G) | Potency (Tov112D)

C/C=C(\C)C(=O)O[C@@H]1CC2[C@@H](CC=C3C[C@@H](O[C@H]4C[C@H](OC)[C@H](O[C@H]5C[C@H](OC)[C@H](O[C@H]6C[C@H](OC)[C@H](O[C@H]7C[C@@H](OC)[C@H](O[C@@H]8O[C@H](CO)[C@@H](O)[C@H](O)[C@H]8O)[C@@H](C)O7)[C@@H](C)O6)[C@@H](C)O5)[C@@H](C)O4)CC[C@@]32C)[C@@]2(O)CC[C@H](C(C)=O)[C@@]12C (some centres undefined)
inactive: activity change, negative = cytotoxicity (Es-2) -1.08% [at 6.55 µM] | activity change, negative = cytotoxicity (HeLa) -14.4% [at 6.55 µM] | activity change, negative = cytotoxicity (Hek293T) 11.8% [at 6.55 µM] | activity change, negative = cytotoxicity (JEG-3) -0.396% [at 6.55 µM] | activity change, negative = cytotoxicity (OV90) 3.72% [at 6.55 µM] | activity change, negative = cytotoxicity (PA-1) -8.02% [at 6.55 µM] | activity change, negative = cytotoxicity (SKOV3) -0.126% [at 6.55 µM] | activity change, negative = cytotoxicity (Tov-21-G) 2.08% [at 6.55 µM] | activity change, negative = cytotoxicity (Tov112D) -2.78% [at 6.55 µM]

COc1ccc2c(c1O)OC[C@H]1c3ccc(O)cc3O[C@@H]21
inactive: Potency (Es-2) | Potency (HeLa) | Potency (Hek293T) | Potency (JEG-3) | Potency (OV90) | Potency (PA-1) | Potency (SKOV3) | Potency (Tov-21-G) | Potency (Tov112D)

CC1C/C=C/C=C\CCCCC(O)C/C=C/C(=O)O1 (centres undefined)
inactive: Potency (Es-2) | Potency (HeLa) | Potency (Hek293T) | Potency (JEG-3) | Potency (OV90) | Potency (PA-1) | Potency (SKOV3) | Potency (Tov-21-G) | Potency (Tov112D)

COc1cc(C2Oc3c(O)cc(CCCO)cc3C2CO)ccc1O[C@H]1O[C@H](C)[C@@H](O)[C@H](O)[C@@H]1O (some centres undefined)
inactive: Potency (Es-2) | Potency (HeLa) | Potency (Hek293T) | Potency (JEG-3) | Potency (OV90) | Potency (PA-1) | Potency (SKOV3) | Potency (Tov-21-G) | Potency (Tov112D)

COc1c(OC2OC(CO)C(O)C(O)C2O)ccc(O)c1C(=O)OCc1ccccc1O[C@@H]1O[C@H](CO)[C@@H](O)[C@H](O)[C@H]1O (some centres undefined)
inactive: Potency (Es-2) | Potency (HeLa) | Potency (Hek293T) | Potency (JEG-3) | Potency (OV90) | Potency (PA-1) | Potency (SKOV3) | Potency (Tov-21-G) | Potency (Tov112D)

CC1OC(OC2C(O)C(C(=O)O)OC(OC3CCC4(C)C(CCC5(C)C4C=CC4=C6CC(C)(C)CC(O)C6(C)CCC45C)C3(C)C)C2OC2OCC(O)C(O)C2O)C(O)C(O)C1O (centres undefined)
inactive: activity change, negative = cytotoxicity (Es-2) -1.97% [at 11.6 µM] | activity change, negative = cytotoxicity (HeLa) -2.13% [at 11.6 µM] | activity change, negative = cytotoxicity (Hek293T) -1.86% [at 11.6 µM] | activity change, negative = cytotoxicity (JEG-3) 0.12% [at 11.6 µM] | activity change, negative = cytotoxicity (OV90) 1.31% [at 11.6 µM] | activity change, negative = cytotoxicity (PA-1) 8.55% [at 11.6 µM] | activity change, negative = cytotoxicity (SKOV3) 1.68% [at 11.6 µM] | activity change, negative = cytotoxicity (Tov-21-G) 7.57% [at 11.6 µM] | activity change, negative = cytotoxicity (Tov112D) 16.2% [at 11.6 µM]

OC[C@H]1O[C@@H](Oc2ccc3c(c2)OC[C@H]2c4cc5c(cc4O[C@@H]32)OCO5)[C@H](O)[C@@H](O)[C@@H]1O
inactive: Potency (Es-2) | Potency (HeLa) | Potency (Hek293T) | Potency (JEG-3) | Potency (OV90) | Potency (PA-1) | Potency (SKOV3) | Potency (Tov-21-G) | Potency (Tov112D)

O=C(NN1CCCCC1)c1nn(-c2ccc(Cl)cc2Cl)c(-c2ccc(C#Cc3ccc(C(F)(F)F)cc3)s2)c1CNS(=O)(=O)N1CCCC1
inactive: Potency (Es-2) | Potency (HeLa) | Potency (Hek293T) | Potency (JEG-3) | Potency (OV90) | Potency (PA-1) | Potency (SKOV3) | Potency (Tov-21-G) | Potency (Tov112D)

C1CCN2CC3C[C@@H](CN4CCCC[C@@H]34)[C@H]2C1
inactive: Potency (Es-2) | Potency (HeLa) | Potency (Hek293T) | Potency (JEG-3) | Potency (OV90) | Potency (PA-1) | Potency (SKOV3) | Potency (Tov-21-G) | Potency (Tov112D)

Reference: PubChem BioAssay (NCATS)
